Screening data (PubChem)
Pf apPOL block: Pf-apPOL DNA polymerase inhibition. Recombinant Pf-apPOL, molecular beacon fluorescence, 1.5 h. AID 1794808. hit rate 0.25% among 210,000. inhibition, % at 10 µM
mHTT-CaM PPI inh: inhibitors of human mutant huntingtin-calmodulin interaction. AlphaScreen His-mHTT/GST-CaM binding, luminescence. AID 1671202. inhibition, % at 15 µM. P42858. hit rate 3.6% among 190,000
A number is an active result. Rows were chosen to be rich in hits. Some 3.6% of all compounds tested hit in one or more screens of this group. No stated cut-off is given here; in the data, active means inhibition above about 50%; inactive means the rest.

For COc1ccc(/C(C)=N/NC(=O)CSC2c3ccccc3-c3ccccc32)cc1OC the results were mHTT-CaM PPI inh inactive.
Screening CCN(CC)C(=O)Cn1cc(/C=C2\C(=O)NC(=O)N(c3ccccc3F)C2=O)c2ccccc21 returned Pf apPOL block inactive and mHTT-CaM PPI inh 62.
`CCN1CCc2[nH]c(=S)c(C#N)cc2C1` gave mHTT-CaM PPI inh inactive.
For O=[N+]([O-])/C(Cl)=C(Cl)/C(=C1/NCCO1)[N+](=O)[O-] the results were Pf apPOL block inactive and mHTT-CaM PPI inh inactive.
COc1ccc(C=C2Oc3c(ccc(OC(=O)N(C)C)c3C)C2=O)cc1 was read as Pf apPOL block inactive and mHTT-CaM PPI inh inactive.
For CCC12C=CCN3CCC4(c5ccc(OC)cc5N(C)C4C(O)(C(=O)OC)C1OC(C)=O)C32 (stereo not given) the results were Pf apPOL block inactive.
`CCN1C(=O)NC(=O)/C(=C/c2cn(CC(=O)NCc3ccco3)c3ccccc23)C1=O` gave Pf apPOL block inactive and mHTT-CaM PPI inh 51.
`CC1N=C(c2ccccc2)c2ccccc2N(CC(=O)Nc2ccc(N(C)C)cc2)C1=O` (stereo not given) gave Pf apPOL block inactive and mHTT-CaM PPI inh inactive.
For O=P(Nc1ccccc1I)(Oc1ccccc1)Oc1ccccc1 the results were Pf apPOL block inactive and mHTT-CaM PPI inh inactive.
Screening O=C(CN1C(=O)CN=C(c2ccccc2)c2cc(Cl)ccc21)NCc1cccc(Cl)c1 returned Pf apPOL block inactive and mHTT-CaM PPI inh 91.
`CN(C)C(=C(Cl)Cl)/C(=C1\NCCN1Cc1ccc(Cl)nc1)[N+](=O)[O-]` gave Pf apPOL block inactive and mHTT-CaM PPI inh inactive.
Screening Nc1nc2ccccc2c(-c2cccc3ccccc23)c1CN1CC1 returned mHTT-CaM PPI inh 98.
For O=C(CCN1CCOCC1)Nc1ccc(Br)cc1C(=O)c1ccccc1 the results were Pf apPOL block inactive and mHTT-CaM PPI inh 81.
For CCCCc1nc2c(o1)NC(N)=C(C#N)C21CN2CCC1CC2 (stereo not given) the results were mHTT-CaM PPI inh inactive.
`COc1ccc2c(c1)C1(CCN(C(=O)Nc3ccc(OC)c(F)c3)C1)C(=O)N2C` (stereo not given) gave Pf apPOL block inactive and mHTT-CaM PPI inh inactive.
`CCn1cc(C(=O)NCc2ccccc2C(F)(F)F)c2cccnc21` gave Pf apPOL block inactive and mHTT-CaM PPI inh inactive.
Screening O=c1c2ccccc2nc(/C=C/c2cccnc2)n1-c1ccccc1[N+](=O)[O-] returned Pf apPOL block inactive and mHTT-CaM PPI inh inactive.
`CC1=Nc2ccccc2C1=Cc1c(O)[nH]c(=O)[nH]c1=O` gave Pf apPOL block inactive and mHTT-CaM PPI inh 54.
Screening Cc1cc(C)n(C(=O)CN2C(=O)CN=C(c3ccccc3)c3cc(Br)ccc32)n1 returned Pf apPOL block inactive and mHTT-CaM PPI inh 64.
`CCc1c(C(=O)O)nnn1Cc1ccc(F)cc1F` gave Pf apPOL block inactive and mHTT-CaM PPI inh inactive.
For O=C1CN=C(c2ccccc2Br)c2cc(Cl)ccc2N1 the results were Pf apPOL block inactive and mHTT-CaM PPI inh inactive.
Screening COc1ccc(CN2CCN(c3cccc(Cl)c3)CC2)cc1O returned Pf apPOL block inactive and mHTT-CaM PPI inh inactive.
Cc1c(C#N)c(N)n(CCCn2ccnc2)c1C was read as mHTT-CaM PPI inh 99.
Screening CCN(C(=O)CN1C(=O)C(C)N=C(c2ccccc2)c2ccccc21)c1cccc(C)c1 (stereo not given) returned Pf apPOL block inactive and mHTT-CaM PPI inh inactive.
Screening COc1ccc2c(c1)C1(CCN(C(=O)Cc3ccc(OC)c(Cl)c3)C1)C(=O)N2C (stereo not given) returned Pf apPOL block inactive and mHTT-CaM PPI inh inactive.
`Nc1nonc1-c1nn[nH]n1` gave mHTT-CaM PPI inh inactive.
Cc1ccc(C2=NCC(=O)Nc3ccc(Br)cc32)cc1 was read as Pf apPOL block inactive and mHTT-CaM PPI inh 97.
`COc1ccc(CCN2CCN(c3ccccc3OC)CC2)cc1OC` gave Pf apPOL block inactive and mHTT-CaM PPI inh inactive.
CC(C)C(=O)NC(Oc1ccc([N+](=O)[O-])cc1)C(Cl)(Cl)Cl (stereo not given) was read as Pf apPOL block inactive and mHTT-CaM PPI inh inactive.
For CCCC(=O)NC(Oc1ccccc1)C(Cl)(Cl)Cl (stereo not given) the results were Pf apPOL block inactive and mHTT-CaM PPI inh inactive.
`CCN1C(=O)NC(=O)/C(=C/c2cn(CC(=O)N3CCCCC3)c3ccccc23)C1=O` gave Pf apPOL block inactive and mHTT-CaM PPI inh inactive.
Cc1c(C#N)c(N)n(CC2CCCO2)c1C (stereo not given) was read as mHTT-CaM PPI inh inactive.
`COc1cc(CN2CCN(c3cccc(Cl)c3)CC2)cc(I)c1O` gave Pf apPOL block inactive and mHTT-CaM PPI inh 58.
`CC1N=C(c2ccccc2)c2ccccc2N(CC(=O)NCc2ccco2)C1=O` (stereo not given) gave Pf apPOL block inactive and mHTT-CaM PPI inh inactive.
For COc1ccc2c(c1)C1(CCN(S(C)(=O)=O)C1)C(=O)N2 (stereo not given) the results were Pf apPOL block inactive and mHTT-CaM PPI inh inactive.
For O=c1[nH]c(=S)[nH]c(O)c1C=C1C=CC=N1 the results were Pf apPOL block 89.
Screening O=C(CN1C(=O)CN=C(c2ccccc2)c2cc(Cl)ccc21)Nc1cccc(C(F)(F)F)c1 returned Pf apPOL block inactive and mHTT-CaM PPI inh 82.
`Cc1ccc(CN2CCN(Cc3ccccc3)CC2)cc1` gave Pf apPOL block inactive and mHTT-CaM PPI inh inactive.
COc1ccc(OC)c(NP(=O)(Oc2ccccc2)Oc2ccccc2)c1 was read as Pf apPOL block inactive and mHTT-CaM PPI inh 74.
CCN1C(=O)NC(=O)/C(=C/c2cn(CC(=O)NCCOC)c3ccccc23)C1=O was read as Pf apPOL block inactive and mHTT-CaM PPI inh inactive.
For CCOc1ccc(C(=O)N2CCC3(C2)C(=O)Nc2ccc(OC)cc23)cc1 (stereo not given) the results were Pf apPOL block inactive and mHTT-CaM PPI inh inactive.
`COc1ccc2c(c1)C1(CCN(S(=O)(=O)c3ccccc3F)C1)C(=O)N2` (stereo not given) gave Pf apPOL block inactive and mHTT-CaM PPI inh inactive.
Screening COC(=O)c1ccc(Oc2coc3cc(OC(=O)N(C)C)ccc3c2=O)cc1 returned Pf apPOL block inactive and mHTT-CaM PPI inh inactive.
For COc1ccc2c(c1)C1(CCN(C(=O)Nc3ccccc3C)C1)C(=O)N2 (stereo not given) the results were Pf apPOL block inactive and mHTT-CaM PPI inh inactive.
